Sampled rows, rich in hits. Any-hit rate of the full collection: about 2.9%.
EP2 antag = inhibitors of human EP2 prostaglandin E2 receptor | inhibition, % at 25 µM | C6 glioma cells expressing human EP2, cAMP TR-FRET; cells stimulated with saturating PGE2 | AID 1422 | 0.52% of 260,000 active;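 active = percent inhibition above 40 after rounding to a whole number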;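 note: rat C6 glioma host cells with rolipram phosphodiesterase inhibitor present; the protocol text gives 20 µM as final concentration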
SKN-1 block = C. elegans SKN-1 inhibition; 0.49% of 360,000 active; inhibition, % at 21.8 µM; AID 624304; C. elegans VP596 Pgst-4::GFP/RFP ratio, acrylamide-induced, 24 h;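 active = interference check ratio from 0.5 to 1.5 plus GFP to RFP signal ratio inhibition reaching or exceeding a fixed threshold, cut at about 30% in these data, passing the limit was not always enough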
NR1D1 modulator = Rev-erb alpha (human) modulation. activity, % at 10 µM. Rev-erbα–FITC-DNA binding, fluorescence polarization, 90 min. 0.79% of 370,000 active. AID 1259318. P20393;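 active = activity above about 14%, limit read from the data; passing the limit was not always enough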;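 note: 0% = DMSO wells with 35 nM protein and 100% = DMSO wells with 750 nM protein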
Target sequence (P20393 whole entry, looked up): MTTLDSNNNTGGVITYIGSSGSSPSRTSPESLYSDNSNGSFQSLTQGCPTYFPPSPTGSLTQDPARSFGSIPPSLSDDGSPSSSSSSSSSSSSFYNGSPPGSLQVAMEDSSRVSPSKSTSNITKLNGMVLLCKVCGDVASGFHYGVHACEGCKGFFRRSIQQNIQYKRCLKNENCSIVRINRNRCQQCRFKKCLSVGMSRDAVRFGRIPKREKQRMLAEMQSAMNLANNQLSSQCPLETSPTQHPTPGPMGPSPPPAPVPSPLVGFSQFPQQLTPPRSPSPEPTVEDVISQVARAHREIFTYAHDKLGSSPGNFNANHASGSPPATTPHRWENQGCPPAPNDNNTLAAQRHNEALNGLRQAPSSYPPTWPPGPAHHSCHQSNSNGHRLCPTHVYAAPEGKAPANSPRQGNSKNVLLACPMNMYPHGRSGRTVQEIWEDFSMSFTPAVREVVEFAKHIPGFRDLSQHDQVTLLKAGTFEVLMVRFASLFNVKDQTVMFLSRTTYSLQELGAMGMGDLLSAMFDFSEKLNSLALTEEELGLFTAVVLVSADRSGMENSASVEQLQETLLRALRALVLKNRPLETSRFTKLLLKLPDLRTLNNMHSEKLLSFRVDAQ
EP2 mod = modulates human prostaglandin E2 receptor EP2 signaling; 0.83% of 260,000 active; EP2-expressing cells, cAMP HTRF FRET, PGE2 co-stimulation; induction, % at 25 µM; P43116; AID 940;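 active = compounds whose cAMP rise, as percent of the full-agonist control response, exceeds 60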;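 note: rat C6 glioma line stably carrying human EP2 under a CMV promoter; the protocol text gives 20 µM as final concentration; 100% = response of wells given 1 µM PGE2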
RAM network inh = inhibitors of the yeast RAM network | inhibition, % at 50 µM | S. cerevisiae dse1pr::URA3 reporter, 5-FOA growth OD615, 2 d; analog-sensitive cbk1-as2 kinase mutant strain | AID 868 | 1.8% of 190,000 active;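 active = inhibition above a set limit, 3 SD over mean compound inhibition, cut at about 8.4% in these data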;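 note: 0% = DMSO-only wells with no growth and 100% = 10 µM 1-NA-PP1 full growth; inhibition rescues growth on 5-FOA so higher OD means more RAM inhibition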
PG9 Ab binder = small molecules binding HIV-1 gp120 antibody PG9. TR-FRET gp120-PG9 antibody binding. inhibition, % at 6.7 µM. 0.43% of 360,000 active. AID 624416; in the data active = inhibition above about 8.5%
Numbers without * were called inactive; · = no result given; ! = a repeat was not active.

SMILES | EP2 antag | SKN-1 block | NR1D1 modulator | EP2 mod | RAM network inh | PG9 Ab binder
COC(=O)c1cc2c(c3c4cc(F)ccc4n(S(=O)(=O)c4ccccc4)c13)C(=O)N(Cc1ccc(N(C)C)cc1)C2 | · | · | 4 | · | · | -2
COc1ccc(C(C)C)cc1S(=O)(=O)NC1CCCNC1=O (configuration not stated) | 3 | · | · | -24 | · | ·
Cc1ccc(-n2cc(-c3ccccc3)c3c(N4CCN(C)CC4)ncnc32)cc1 | 5 | 23 | -2 | -1 | 0 | 0
COC(=O)/C(=N/Nc1ccccc1C)Sc1nnc(C(O)c2ccccc2)n1-c1ccccc1 (configuration not stated) | 3 | -8 | 2 | 17 | 8.8* | -1
CC(=O)N(CCC(Cc1ccccc1)c1ccco1)Cc1ccco1 (configuration not stated) | 4 | -1 | 3 | -10 | · | -1
Cc1ccc(C(C(=O)NC2CCCCC2)N(Cc2ccco2)C(=O)Cc2cccs2)cc1 (configuration not stated) | 9 | · | · | 62* | · | ·
CC(=O)c1ccc(N(C(=O)Cc2cccs2)C(C(=O)NC2CCCCC2)c2cccs2)cc1 (configuration not stated) | 67* | · | · | 47 | · | ·
Cc1c(C#N)c(O)[nH]c(=O)c1N=Nc1ccc(Cl)c(C(=O)O)c1 | · | 26 | 12 | · | · | -7
CCN(CC)S(=O)(=O)c1ccc(N2CCCC2)c(NS(=O)(=O)c2ccc(F)cc2)c1 | 9 | 11 | 0 | 25 | 9.8* | -3
COC(=O)c1c(NC(=O)COc2ccc(Cl)cc2Cl)sc(C(=O)N2CCCC2)c1C | 7 | · | · | -14 | · | ·
CCC(C)(C)n1nnnc1C(c1cc2cc(C)cc(C)c2[nH]c1=O)N1CCCc2ccccc21 (configuration not stated) | 28 | · | · | 33 | · | ·
COC(=O)c1ccccc1NC(=O)CSc1nc(-c2ccco2)cc(C(F)(F)F)n1 | 6 | 9 | 8 | 65*! | 3 | 1
O=C(Nc1nc2c(ccc3ccccc32)s1)c1ccco1 | 17 | 81* | 6 | -18 | 2 | -2
COc1ccc(-c2csc(N(CCCN(C)C)C(C)=O)n2)cc1 | 10 | · | · | -21 | · | ·
Cc1noc(C)c1C(=O)OCC(=O)Nc1cc(Cl)ccc1Oc1ccccc1 | 12 | 1 | 1 | 26 | 11* | -2
NCCC1([N+](=O)[O-])CCNCC1 | 50* | · | · | 8 | · | ·
COc1ccc(-c2cc(-c3ccc(C)o3)nc(N)c2C#N)cc1OC | 21 | · | · | 44 | · | ·
CCOc1cc(C2NC(=O)NC(C)=C2C(=O)Nc2ccccc2OC)cc(Cl)c1O (configuration not stated) | 5 | · | · | -9 | · | ·
CCN1CCCC1CN(Cc1cc2cc3c(cc2[nH]c1=O)OCO3)C(=O)Nc1ccccc1OC (configuration not stated) | 15 | · | · | -22 | · | ·
O=C(c1cccc(Cl)c1)N1CCC(=O)N(C(COCc2cccc(Cl)c2)Cc2ccccc2)CC1 (configuration not stated) | 22 | 7 | -2 | 25 | 9.5* | 0
Cc1ccc2c(c1)NC(C(C)(C)C)CO2 (configuration not stated) | 4 | -11 | 1 | -19 | 0 | -2
COc1ccc(C(C)C)cc1S(=O)(=O)n1cnc(C)c1 | 7 | 40* | -3 | 9 | -1 | 2
CCOC(=O)CSc1nc2ccccc2c(=O)n1CCN1CCOCC1 | 2 | 36* | -4 | 34 | 0 | -2
COc1ccc(Cc2nnc(NC(=O)C(C)(C)Oc3ccc(Cl)cc3)s2)cc1OC | 10 | · | · | -27 | · | ·
CCC(=O)Nc1ccc(NC(=O)CSc2nnc(-c3ccco3)c(-c3ccco3)n2)cc1C | 9 | · | · | 7 | · | ·
Cn1ccsc1=NC(=O)c1ccc(Cl)cc1 | 7 | 43* | -4 | 4 | 1 | 1
Cc1ccc(C(=O)Nc2ccccc2C(=O)NCc2cccnc2)cc1 | · | -19 | 6 | · | · | -1
O=C(c1cc(COc2ccc(F)cc2Cl)on1)N1CCCCCC1 | · | 38* | 6 | · | · | -1
CCN(CC)CCn1c2ccc(F)cc2c2nc(C)sc21 | 12 | -8 | 6 | -10 | 0 | -3
CCOCC(=O)Nc1ccc(S(=O)(=O)N2CCCCC2)cc1 | 6 | · | · | -23 | · | ·

High-throughput results (PubChem)
